Molecules are shown by their SMILES. Several values for one entry are separate records, joined by “and”; a condition that tells them apart may be missing. Equal values may be shown once. Records with an inconclusive call do not appear. Values without a mark were called inactive. Activity calls are given as the source filed them. Calls follow the shape of the dose curve; as a rule, active = well fitted cell-killing curve with a large enough effect; inconclusive = small, poorly fitted or top-dose-only effect; inactive = flat fitted curve, though single readings scatter.
% is scaled to controls: 0 for no effect and ±100 for the full control effect; potency is read from the fitted curve at half-maximal effect.

This experiment in a line: Cellular viability qHTS for adrenocortical cancer (ACC) cell line SW-13 (AID 1963989). Also: nearly all actives have a fitted effect of over 65% in size.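 As to activity (max response): cells grown in serum-free medium with ITS supplement.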 The following applies: SW-13 ACC cells viability, CellTiter-Glo, 48 h; activity (max response): hits give low values. Summed up:
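SW-13 cells in ITS-supplemented serum-free DMEM were plated overnight, then exposed for 48 h at 37C to compound titrations (up to 46 uM final). Viability was read by CellTiter-Glo luminescence; four-parameter logistic fits gave IC50 and efficacy.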
For `C/C=C/c1ccc(O)c(OC)c1`, the activity (max response) is 1.66%. Regarding `CC(COc1ccccc1)NC(C)C(O)c1ccc(O)cc1` (stereo not given), the activity (max response) was 3.43%. For the compound `CCN(CC)CCOC(=O)C(c1ccccc1)C1CCCCC1` (stereo not given), the activity (max response) was 12.1%. Take `CC(C)Nc1cccnc1N1CCN(C(=O)c2cc3cc(NS(C)(=O)=O)ccc3[nH]2)CC1`: the activity (max response) is -10.3%.

Turning to `CCNC(=O)Nc1ncc(-c2cc(-c3c(C)cc(OC)cc3C)nc(-c3cnccn3)n2)s1`, the activity (max response) is -7.82%. Same read-out and setting: the result for `CC(=O)Oc1cc(C(C)C)c(OCCN(C)C)cc1C` reads 12.6%; that for `Nc1ccc(C(=O)NCC(=O)O)cc1`, -9.96%. As to `Cc1ccc2cc(-c3c(C)ccc(C(=O)c4c(-c5ccccc5)n(C)n(-c5ccccc5)c4=O)c3N)ccc2n1`, the activity (max response) is -12.9%. For `C[C@]12CCC(=O)C=C1CC[C@@H]1[C@@H]2[C@@H](O)C[C@@]2(C)[C@H]1CC[C@]2(O)C(=O)COC(=O)CCC(=O)O`, the activity (max response) was 3.9%. For `CC(C)(O)CC[C@@H](O)[C@](C)(O)[C@H]1CC[C@@]2(O)C3=CC(=O)[C@@H]4C[C@@H](O)[C@@H](O)C[C@]4(C)[C@H]3CC[C@]12C`, the activity (max response) was 9.11%.

On to `CCCCOC(=O)CC(CC(=O)OCCCC)(OC(C)=O)C(=O)OCCCC`, for which the activity (max response) is 12.7%. On to `COC(C)(C)CCn1nc(Nc2c(C)cccc2C)c2cnc(Nc3ccc(OCCN4CCCC4)c(F)c3)nc21`, for which the Potency was 2820 nM (active). Still for that read-out and setting: the result for `CC(=O)[C@]1(O)Cc2c(O)c3c(c(O)c2[C@@H](O[C@H]2C[C@H](N)[C@H](O)[C@H](C)O2)C1)C(=O)c1ccccc1C3=O` reads 46.1 nM (active) and 2 µM (active); that for `COc1ccc(S(=O)(=O)N2CCc3cccc(-c4ccncc4)c32)cc1`, 316 nM (active). Consider `C[C@]12CCC3=C4CCC(=O)C=C4CC[C@H]3[C@@H]1CC[C@@]2(O)CC#N`, for which the activity (max response) is 0.0754%. `C=C1C[C@H]2C=Nc3cc(OCCCOc4cc5c(cc4OC)C(=O)N4CC(=C)C[C@H]4C=N5)c(OC)cc3C(=O)N2C1`: the Potency was 10 nM (active).

On to `NCC1CCC(C(=O)Oc2ccc(CCC(=O)O)cc2)CC1` (stereo not given), for which the activity (max response) was 3.63%. With `CN(C)CCOc1ccc(-c2nc(-c3ccc4c(c3)CC/C4=N\O)c(-c3ccncc3)[nH]2)cc1`, the Potency was 31600 nM (active). In the case of `CC(C)Oc1ccc(-c2nn([C@@H](C)c3oc4ccc(F)cc4c(=O)c3-c3cccc(F)c3)c3ncnc(N)c23)cc1F`, the activity (max response) is 7.73%.

`CCCCCN(CCCOC)C(=O)C(CCC(=O)O)NC(=O)c1ccc(Cl)c(Cl)c1` (stereo not given): the activity (max response) is 5.62%. With `CCC(CC)CC1(C(=O)Nc2ccccc2SC(=O)C(C)C)CCCCC1`, the activity (max response) was 9.72%.

With `Cc1nc2cccc(N)c2c(=O)n1C1CCC(=O)NC1=O` (stereo not given), the activity (max response) was 3.79%. On to `c1ccc(CN(CC2=NCCN2)c2ccccc2)cc1`, for which the activity (max response) is 0.264%. Regarding `COc1ccc(S(=O)(=O)Nc2cc(-c3csc(C#N)c3)ccc2C)cc1`, the Potency was 63.1 nM (active).

Consider `CN1C(=O)N[C@H](Cc2c[nH]c3c(Cl)cccc23)C1=O`, for which the activity (max response) was -3.83%. As to `CC[C@@H](C)Nc1cc(C(=O)NC2CC3CCC(C2)N3c2ccc(C(=O)C3CC3)cn2)c(C)cc1C(N)=O` (stereo not given in full), the Potency was 355 nM (active). Take `C[C@@H]1N=C(N)NC(N(C)C)=N1`: the activity (max response) is -4.04%.

Consider `NCC1CCC(C(=O)O)CC1` (stereo not given), for which the activity (max response) is 10.7%. As to `O=C(OCCN1CCOCC1)c1cccnc1Nc1cccc(C(F)(F)F)c1`, the activity (max response) is -11.8%.

With `NC(=O)c1ncn([C@@H]2O[C@H](CO)[C@@H](O)[C@H]2O)c1N`, the activity (max response) is 3.4% and 2.54%. For the compound `CO/N=C(\C(=O)O)c1csc(NC(=O)CCl)n1`, the activity (max response) was 13%. Consider `O=C1CC(c2c[nH]c3ccc(F)cc23)C(=O)N1` (stereo not given), for which the activity (max response) was -18.5%. In the case of `COc1cc(C(=O)NC(N)=Nc2ccc(C)c(NC(=O)c3ccc(-c4ccccc4)cc3)c2)cc(OC)c1OC`, the Potency was 11200 nM (active). Regarding `CC1(C)OC(=O)NC1=O`, the activity (max response) is 15.1%.

On to `CC[C@]12C=CCN3CC[C@@]4(c5cc([C@@]6(C(=O)OC)C[C@H]7C[C@@H](C(C)(F)F)CN(Cc8c6[nH]c6ccccc86)C7)c(OC)cc5N(C)[C@H]4[C@@](O)(C(=O)OC)[C@@H]1OC(C)=O)[C@@H]32`, for which the Potency is 123 nM (active). Consider `Cc1ccc(S(=O)(=O)Cc2nc(-c3ccc(C(=O)NCc4cccnc4)cc3)oc2C)cc1`, for which the Potency is 199 nM (active). Take `CC1=C(C/C=C(\C)CCC[C@H](C)CCC[C@H](C)CCCC(C)C)C(=O)c2ccccc2C1=O`: the activity (max response) is 12.7%. On the same count and under the same terms, next, `O=C1OC(OC(=O)c2cccnc2Nc2cccc(C(F)(F)F)c2)c2ccccc21` (stereo not given): 6.27%.

Turning to `CC(C)(C)c1ccc(O)c(O)c1`, the Potency was 10000 nM (active). On to `CC(=O)OCC(=O)[C@@]1(O)CC[C@H]2[C@@H]3CCC4=CC(=O)CC[C@]4(C)[C@H]3C(=O)C[C@@]21C`, for which the activity (max response) is -12.6% and -6.75%.

The record behind these values is PubChem BioAssay (NCATS).
